Measurements taken from the supplement of paper PMC3334620.
Whole data set: some 33,000 sequences, median “E-score (-0.5 to 0.5)” near -0.016, cut for the highest 2% near 0.32. This is one part of a sample in which the highest values are shown more often than they occur.

Molecular target: T1, Stp1 (UniProt B3LFK1)
T1 sequence: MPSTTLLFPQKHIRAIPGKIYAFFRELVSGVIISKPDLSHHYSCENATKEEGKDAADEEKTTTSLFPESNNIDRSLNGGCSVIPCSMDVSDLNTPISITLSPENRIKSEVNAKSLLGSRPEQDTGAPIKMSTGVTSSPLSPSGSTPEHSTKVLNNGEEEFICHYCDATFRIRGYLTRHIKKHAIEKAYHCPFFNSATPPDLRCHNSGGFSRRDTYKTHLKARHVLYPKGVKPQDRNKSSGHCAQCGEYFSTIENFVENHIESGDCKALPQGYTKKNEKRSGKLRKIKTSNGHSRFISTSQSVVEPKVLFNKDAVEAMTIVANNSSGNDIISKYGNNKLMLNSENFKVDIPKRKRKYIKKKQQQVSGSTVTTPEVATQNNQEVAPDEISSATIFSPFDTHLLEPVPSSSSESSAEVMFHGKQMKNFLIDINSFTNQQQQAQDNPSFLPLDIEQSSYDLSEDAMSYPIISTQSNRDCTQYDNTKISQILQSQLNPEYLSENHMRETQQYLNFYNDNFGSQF
Experiment: PBM E-score (8-mer binding enrichment) (E-score (-0.5 to 0.5)); higher = stronger / more preferred TF binding
Conditions: protein concentration: 200 nM; construct: GST-full length
Outline: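 PURExpress in vitro transcription/translation supplied GST-tagged yeast transcription factors, either full-length or DNA-binding domain. Applied at about 100-200 nM to universal all-10-mer Agilent arrays double-stranded by primer extension, the bound protein was detected with fluorescent anti-GST. E-scores, modified Wilcoxon-Mann-Whitney statistics, were given by the Universal PBM Analysis Suite to ungapped eight-base words pooled with their reverse complements after masliner normalisation.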

Row | Sequence | PBM E-score
1 | AGCGCCTA | 0.182
2 | ACACAAGT | 0.00705
3 | ACGGCTAA | 0.377
4 | AGGGCTAG | -0.207
5 | AACGCCTT | 0.328
6 | GAGATTAC | -0.0779
7 | CCCACGGA | 0.00496
8 | GCAGACCC | -0.107
9 | ATGCCGTC | 0.406
10 | TGTGCAAA | -0.111
11 | CGATTCCG | -0.0394
12 | AAAGCCGA | -0.0141
13 | GTAAGAGA | -0.0111
14 | ACAAACGA | 0.129
15 | CCCGTTTA | 0.185
16 | ATAAGGCC | 0.0529
17 | GTGGCATA | 0.0347
18 | CGCAAAGC | 0.126
19 | CGCCGCTC | 0.434
20 | CTCGCGGC | 0.334
21 | GGCGCGAC | 0.36
22 | AAGCGAGC | 0.0162
23 | ACGTGCAG | 0.105
24 | ATTCAAAC | 0.11
25 | AAGCATCT | -0.17

Row | Sequence | PBM E-score
26 | AGCCGGCA | 0.0341
27 | CGGCGTCA | 0.399
28 | ACCGGCGA | 0.134
29 | GAAAACGC | 0.119
30 | ACTAAGGA | -0.105
31 | TGCCAGCA | 0.01
32 | CTCTTACC | 0.201
33 | CGGCTTGC | 0.37
34 | ACCGGCAG | -0.121
35 | AGCGGGAT | 0.0317
36 | CGCGGCGA | 0.451
37 | CAAAGACG | 0.0347
38 | CAAAACGG | 0.308
39 | AGGGCACG | 0.302
40 | GCCGCAGC | 0.394
41 | CCGTACGA | 0.298
42 | AGGTGGCC | -0.294
43 | AGTGCCGG | 0.211
44 | AGCCGTAG | 0.392
45 | AGGCCGTC | -0.0198
46 | ACAGCAGT | -0.0354
47 | CGGCGCAA | 0.422
48 | ACCCGCAT | 0.1
49 | CACAGCCG | 0.327
50 | AGGCCGCG | 0.244

Row | Sequence | PBM E-score
51 | TGAGATCA | 0.0358
52 | GCCGCAGA | 0.372
53 | AAGGCTCG | -0.0294
54 | GTGCCAAA | 0.119
55 | CGCCGCGC | 0.487
56 | CATAGTCA | -0.195
57 | ATTGCGCA | -0.0299
58 | CTCGGCAA | 0.1
59 | CTCGGTTA | -0.119
60 | GCGCCCCA | 0.353
61 | ACCGTACC | -0.0289
62 | CGGCTCAC | 0.213
63 | AAAGGATT | -0.109
64 | AAGGCACA | 0.338
65 | CATGCACA | 0.0872
66 | CTTTCTCC | -0.244
67 | TCGTATAA | 0.136
68 | ATGGTGCG | -0.0219
69 | AGGCGCCA | 0.353
70 | CGGCAACC | 0.266
71 | AAGCCGTG | 0.419
72 | CAGCGCTA | 0.0165
73 | ACGGTGCA | -0.00717
74 | AGTTTTGC | 0.203
75 | AATAGAGG | -0.00072

Row | Sequence | PBM E-score
76 | AGGCCGGG | -0.163
77 | CCGCCGCC | 0.194
78 | ATATCGCG | 0.127
79 | GGTGGTTA | 0.00324
80 | AAACTCGG | -0.0615
81 | CCCCGTGA | -0.14
82 | GCCGGCAA | 0.106
83 | AAGCGGCT | 0.354
84 | GCGCCCCC | -0.129
85 | GGGCTGAC | -0.134
86 | CATGTAGG | -0.00116
87 | ACAAGGCC | -0.026
88 | CGTGCGAC | 0.0732
89 | AATCGATG | 0.174
90 | ACAAGTGC | -0.127
91 | ATAGTTTG | 0.121
92 | AGGCAACG | 0.0557
93 | ACCACGGG | -0.0439
94 | CCGCGTAG | 0.25
95 | CCAAGGCC | 0.171
96 | AATGGCAC | 0.275
97 | CAAGGCAG | 0.0951
98 | ACCGTTTA | 0.168
99 | AAGAGGCA | 0.363
100 | GTCGGCAA | 0.0611

Row | Sequence | PBM E-score
101 | AGGCATGA | -0.0157
102 | ACTTTGTC | 0.0794
103 | GTATACCA | 0.0622
104 | TCAAAGAA | -0.0561
105 | CGAGTCCG | 0.128
106 | AAATAAGG | 0.0174
107 | GCTGGTCC | -0.253
108 | AACGCCCC | 0.213
109 | GCACGGAC | 0.28
110 | ACCGGCAA | -0.0651
111 | GCGCCCAA | 0.119
112 | AGCATTAC | -0.0767
113 | CTCGAAAC | 0.113
114 | CTGCACGA | -0.152
115 | AGTCTGGC | -0.207
116 | ATGTGGCA | 0.27
117 | AGGCGCCT | 0.383
118 | AATCGCCG | 0.431
119 | CTCTTAGC | 0.0466
120 | AAACGGGT | 0.188
121 | AGAGGCAT | 0.242
122 | AAAAAGTG | 0.204
123 | GCACTCGA | -0.0637
124 | AAGGGCGC | 0.354
125 | AAGCCCCT | -0.287

Row | Sequence | PBM E-score
126 | CCGCGTGA | 0.313
127 | ACACACGG | 0.356
128 | AGTACGGA | 0.154
129 | GTTTCTCA | -0.115
130 | AAACGGTA | 0.166
131 | AACGGGGC | 0.186
132 | CAAAACGC | 0.322
133 | GCGGCTTA | 0.234
134 | GGCACGAA | 0.389
135 | AATAACTG | 0.0806
136 | AAGACCGA | -0.107
137 | CGCAGTTA | 0.0737
138 | AAGGCGCG | 0.4
139 | ACGGATAC | 0.249
140 | ATCTCCTA | -0.214
141 | CAAATTGC | 0.115
142 | CCCACGGG | -0.166
143 | ACCGGCTG | -0.0577
144 | AGACACGG | 0.363
145 | AAGACGGG | 0.0493
146 | GAGCCGGA | 0.0514
147 | AGCAATTA | 0.0484
148 | GCCGAGGC | 0.357
149 | CAAAGCCG | 0.316
150 | CACGGCAA | 0.469

Row | Sequence | PBM E-score
151 | GTGAAGTA | -0.0855
152 | CAGAGCCG | 0.338
153 | ATCGGCTC | 0.136
154 | ACCGCTTA | -0.238
155 | AGTTGGGG | -0.209
156 | AAGCAGGC | -0.277
157 | GCGATCAA | -0.0307
158 | CAGTAACG | 0.0111
159 | CGCCGCAG | 0.436
160 | TCAATGAA | 0.0662
161 | GTGCATAA | 0.183
162 | AGCCTTCA | 0.108
163 | CGACGCCG | 0.457
164 | CTTCATCA | -0.0498
165 | ACCTTTAC | 0.0425
166 | AGGACCAT | -0.113
167 | ATCCGTGA | 0.00902
168 | ATTTGCCA | -0.0687
169 | AAGGCTCA | 0.16
170 | CCCCAGTC | -0.324
171 | AGACGGCT | 0.343
172 | AAAAAGCC | 0.34
173 | ACGGCGAG | 0.437
174 | GGCCGCGA | -0.0392
